Most compounds without a hit are left out; they make up all but 2.2% or so of the library.
PI4K2A inh = qHTS for small molecular inhibitors of PI4K2A; Phosphatidylinositol 4-kinase type 2-alpha (Homo sapiens), Q9BTU6; 0.13% of 420,000 active; purified PI4K2A, ADP-Glo luminescence, 1 h; stronger effect = lower value; activity change, negative = inhibition, % at 76.9 µM; in the data active = activity change below about -50%; inconclusive = mostly about -30% to -49%;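 also: -100% = wells without enzyme as full effect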
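PI4K2A activity was measured by ADP-Glo luminescence: enzyme (4 ug/mL stock) and phosphatidylinositol (1.2 mM stock) in Tris pH 7.5/MgCl2/EGTA/Triton X-100 buffer were reacted with ATP (300 microM stock) for one hour at ambient temperature.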
miR-21 reporter = qHTS Assay for Modulators of miRNAs and/orActivators of miR-21; AID 2288, 2010; 340,000 tested, under 10 active; Potency, µM (series often up to 38.3 µM), for the others: at the highest dose activity change, positive = activation, actives largely listed as activators; HeLa miR-21 FLuc reporter, luciferase, 48 h;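 also: % of control where 0% means no effect; miR-21 action dims this reporter so a rising signal means less miR-21 action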
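Luminescence from a firefly luciferase reporter carrying a miR-21 binding site downstream, stably expressed under a CMV promoter in HeLa cells that make miR-21 endogenously, reports miRNA modulation after 48 h compound exposure up to approximately 40uM final.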
Nrf2 ARE act = qHTS of Nrf2 Activators; AID 624171, 2012; AREc32 ARE-luciferase reporter (MCF7-derived line), luminescence, 24 h; Potency, µM (series often up to 46.1 µM), for inactives: top-dose activation, usual class: activators; 0.31% of 410,000 active; also: potency is read from the fitted curve at half-maximal effect; % of control where 0% means no effect; nearly all actives have a fitted effect of over 65% in size
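ARE activation measured as luciferase luminescence (Steady-Glo, 30 min RT) in AREc32_Fluc cells after 24 hr compound exposure at 37 deg C, 5% CO2; cells seeded overnight at 1000/well in OPTI-MEM, 5% FBS.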
A549 tox = Nrf2 qHTS screen for inhibitors: counterscreen for cytotoxicity; A549 ARE-Fluc cells, CellTiter-Fluor viability, 18-24 h; Potency, µM (doses to about 46 µM), without a hit: at the top dose activity change, negative = cytotoxicity, usual class: inhibitors; 0.16% of 390,000 active; also: potency is read from the fitted curve at half-maximal effect; % is scaled to controls: 0 for no effect and ±100 for the full control effect
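A549 ARE_Fluc cells in 5% FBS OPTI-MEM were exposed to compounds in concentration-response for 18-24 h at 37 deg C. Viability was read by CellTiter-Fluor fluorescence (Ex 405/Em 525) after 30 min, before the luciferase read.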
GALK inh = qHTS Assay for Inhibitors of Human Galactokinase (GALK). P51570. Purified GALK, Kinase-Glo residual ATP luminescence. Potency, µM (doses to about 57.5 µM), for inactives: at the top dose activity change, negative = inhibition, hits mostly inhibitors. 0.007% of 270,000 active. AID 1868, 2009; also: potency is read from the fitted curve at half-maximal effect; % is scaled to controls: 0 for no effect and ±100 for the full control effect
Target sequence (P51570 whole entry, looked up): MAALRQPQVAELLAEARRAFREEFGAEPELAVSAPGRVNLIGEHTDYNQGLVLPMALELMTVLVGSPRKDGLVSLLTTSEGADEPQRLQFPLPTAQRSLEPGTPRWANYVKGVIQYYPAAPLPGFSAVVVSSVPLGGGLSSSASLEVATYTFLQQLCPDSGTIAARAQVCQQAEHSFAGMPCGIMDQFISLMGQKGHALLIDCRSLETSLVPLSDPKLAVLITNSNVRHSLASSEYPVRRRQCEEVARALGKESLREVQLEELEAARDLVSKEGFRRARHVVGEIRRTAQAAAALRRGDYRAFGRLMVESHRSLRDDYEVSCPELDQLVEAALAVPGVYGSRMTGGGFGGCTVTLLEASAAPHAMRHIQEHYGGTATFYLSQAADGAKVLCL
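5 nM enzyme, 35 uM ATP, 100 uM galactose, 20 mM HEPES pH8.0, 5 mM MgCl2; 1 h RT; residual ATP by Kinase-Glo Plus luminescence, qHTS format.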
Nrf2 inh = Nrf2 qHTS screen for inhibitors. A549 ARE-Fluc reporter, luciferase luminescence, 18-24 h. Potency, µM (highest dose often 46 µM), without a hit: at the highest dose activity change, negative = inhibition, most hits filed as inhibitors. 2.1% of 360,000 active. AID 504444, 2011; also: potency is read from the fitted curve at half-maximal effect; % is scaled to controls: 0 for no effect and ±100 for the full control effect; nearly all actives have a fitted effect of over 60% in size
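A549 ARE_Fluc cells (5000/well, 5% FBS OPTI-MEM) pre-incubated 2 h, then treated with compounds 18-24 h at 37C/5% CO2 in concentration-response. CellTiter-Fluor viability read first; BugLite luciferase luminescence after 15 min at room temperature gives Nrf2 activity.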
Active calls of the source: *; ? = inconclusive; / = no result shown; ! = repeats disagree. Unless noted, calls follow the shape of the dose curve; as a rule, active = well fitted curve in the direction sought with a large enough effect; inconclusive = small, poorly fitted or top-dose-only effect, or another doubt; inactive = no such curve, though single readings can be large; an effect the other way counts as inactive or inconclusive.

SMILES	PI4K2A inh	miR-21 reporter	Nrf2 ARE act	A549 tox	GALK inh	Nrf2 inh
O=C1CC(c2ccccc2)CC(O)=C1C=Nc1ccccc1 (stereo unspecified)	-1.1	-0.6%	5.2%	-2.6%	6.6%	-25.5%
Cc1ccc(-n2c(SCC(=O)Nc3ccc(OCc4ccccc4)cc3)nnc2-c2cnccn2)cc1	-4.8	/	/	/	/	/
COc1ccc(-c2cc(C(=O)Nc3sc4c(c3C#N)CCCC4)c3ccccc3n2)cc1	-5.2	-10.8%	2.8%	-6.7%	0.6%	-2.6%
Cc1ccc(CNC(=O)OC(C)(C)C)c(/C=C/S(=O)(=O)NC2CCCC2)c1	-4.7	/	/	/	/	/
C[C@H]1CCCC(=O)N[C@@H](c2ccccc2)[C@@H](C)CCCC(=O)N[C@H]1c1ccccc1	1.0	/	/	/	/	/
Cc1c(-c2ccc(O)cc2)n(Cc2ccc(OCCN3CCCCCC3)cc2)c2ccc(O)cc12	-2.2	/	/	/	/	/
CC(=O)c1ccc(NC(=O)COc2ccccc2-c2nc(-c3ccc(C)cc3)no2)cc1	-0.9	?	6.3%	-17.2%	/	25.9µM*
O=C(c1cc(-c2ccccc2)on1)N1CCC(Oc2cccnc2)CC1	1.6	/	/	/	/	/
O=c1[nH]nc(SCCS(=O)(=O)c2ccc(F)cc2)n1-c1ccccc1	0.2	20.6%	12.6µM*	-6.5%	0.6%	-27.3%
FC(F)(F)c1cccc(NC(=S)NNC(=S)Nc2cccc(C(F)(F)F)c2)c1	/	?	/	/	-5.7%	/
COc1ccc(C(C)(C)C)cc1NC(=O)Nc1ccc2c(c1)OCO2	-0.3	7.2%	-0.9%	?	-1.0%	23.1µM*
COc1ccc2[nH]c(=O)c(CN(Cc3cccs3)S(=O)(=O)c3c(C)ccc4nsnc34)cc2c1	-2.3	7.2%	1.6%	/	-1.8%	9.2µM*
Cc1oc(-c2cccc(Cl)c2)nc1CSCC(=O)NCc1ccccc1Cl	-0.8	7.0%	-0.7%	?	/	23.1µM*
CCN(CC(=O)Nc1ccccc1C(F)(F)F)C(=O)c1ccc2[nH]c3c(c2c1)CC(C)CC3 (stereo unspecified)	-1.6	/	2.3%	?	/	25.9µM*
CC(C)Nc1nc(C#N)nc(Nc2ccccc2)n1	/	/	/	-0.9%	/	18.9%
COC(=O)c1ccc2nc(-c3cccc(Br)c3)c(CC3CCCCC3)n2c1	-4.3	/	8.91µM*	/	/	/
C[C@H]1CCCN1c1cccc2c1S(=O)(=O)N(C1CC1)CCCO2	-2.1	/	/	/	/	/
CCC(C(=O)NCc1cccc(C)c1)n1nc(C)c2c(C)n(-c3ccccc3)nc2c1=O (stereo unspecified)	-2.8	4.5%	0.4%	-13.9%	-6.4%	20.6µM*
O=C1CC(C(=O)Nc2ccc(F)cc2)S/C(=N\N=C\c2ccco2)N1 (stereo unspecified)	3.1	4.3%	11.2µM*	-3.8%	-1.0%	-4.9%
Cc1nn(CCCC(=O)Nc2cc(Oc3ccccc3)cc([N+](=O)[O-])c2)c(C)c1[N+](=O)[O-]	-2.5	13.3%	5.4%	-2.8%	3.2%	?
CC(C)(C)C(=O)OC12CCCN(C1)/C(=C/c1ccc(Cl)cc1)C2 (stereo unspecified)	-2.8	/	/	/	/	/
N#Cc1ccccc1NC(=S)NC(=O)c1cccs1	32.5	-26.7%	15.8µM*	1.9%	12.4%	1.2%
CCn1c(SCC(=O)c2cccs2)nnc1-c1cccs1	5.1	-38.0%	22.4µM*	0.2%	1.6%	?
CCOc1ccc(-c2nc(CSCC(=O)NCc3ccc(Cl)cc3)c(C)o2)cc1	-0.6	28.4%	-2.4%	6.7%	/	/
Cc1cccc(OCC(=O)Nc2ccc(-c3nc4ccccc4o3)cc2)c1C	1.6	-8.8%	4.8%	-3.3%	/	20.6µM*

Assay outcomes from PubChem BioAssay.
